Data on four compounds can be found in PubChem BioAssay (EPA / NIEHS).

As usually defined, the AC50 is the concentration giving half of the maximal activity seen.

Each structure is given as a SMILES string. The source made the active and inactive calls. Rule for the calls: active = hit-call score of the fitted dose curve at least 0.9, where 1 is the maximum; inactive = score below 0.9.

What all share (conditions): mRNA level, 48 h; actives raise or lower the signal
Read-out in test [1]: ATP-citrate lyase (ACLY), ACLY (gene 47)
Nature of the test: LTEA_HepaRG_ACLY: Life Technologies and Expression Analysis (LTEA) Assay for ATP-citrate lyase (ACLY) using HepaRG (AID 2283466). The gist of the method:
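Differentiated HepaRG cells exposed 48 h in serum-free induction medium to eight half-log concentrations up to 100 uM in 0.5% DMSO, duplicates. Transcript measured by Fluidigm TaqMan qRT-PCR, normalized to ACTB, GAPDH, POLR2A; bidirectional fit versus DMSO.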

Read-out in test [2]: Peroxisomal acyl-coenzyme A oxidase 1 (ACOX1) gene, ACOX1 (gene 51)
Nature of the test: LTEA_HepaRG_ACOX1: Life Technologies and Expression Analysis (LTEA) Assay for Peroxisomal acyl-coenzyme A oxidase 1 (ACOX1) gene using HepaRG (AID 2283467). In a few lines:
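HepaRG cells, plated 48 h then switched to serum-free induction medium, were exposed in duplicate for 48 h to 8-point half-log concentrations up to 100 uM in 0.5% DMSO. ACOX1 mRNA was measured by qRT-PCR, normalized to ACTB/GAPDH/POLR2A, and fitted bidirectionally versus DMSO.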

Read-out in test [3]: Alkaline Phosphatase, Placental (ALPP) gene, ALPP (gene 250)
Put plainly: LTEA_HepaRG_ALPP: Life Technologies and Expression Analysis (LTEA) Assay for Alkaline Phosphatase, Placental (ALPP) gene using HepaRG (AID 2283468). In a few lines:
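HepaRG, 48 h plating then 48 h dosing, serum-free induction medium, 0.5% DMSO. 8 conc, half-log, max 100 uM, duplicates. Endpoint: ALPP transcript by qRT-PCR, housekeeping-normalized; gain or loss fitted vs DMSO.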

Read-out in test [4]: Bcl-2 (BAD) gene, BAD (gene 572)
Nature of the test: LTEA_HepaRG_BAD: Life Technologies and Expression Analysis (LTEA) Assay for Bcl-2 (BAD) gene using HepaRG (AID 2283469). The gist of the method: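 Differentiated HepaRG cells were exposed in duplicate in 0.5% DMSO for 48 h to eight-point half-log concentrations up to 100 uM. BAD mRNA was measured by Fluidigm TaqMan qRT-PCR, normalized to ACTB, GAPDH and POLR2A, and fitted bidirectionally against DMSO.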

Read-out in test [5]: Bcl-2 (BAX) gene, BAX (gene 581)
Put plainly: LTEA_HepaRG_BAX: Life Technologies and Expression Analysis (LTEA) Assay for Bcl-2 (BAX) gene using HepaRG (AID 2283470). In a few lines:
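Concentration-response endpoint fitted in both directions relative to 0.5% DMSO vehicle. Human HepaRG cultures receive test chemicals for 48 h at up to 100 uM; BAX mRNA is quantified by qRT-PCR against housekeeping genes.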

Read-out in test [6]: adenosine kinase (ADK) gene, ADK (gene 132)
Nature of the test: LTEA_HepaRG_ADK: Life Technologies and Expression Analysis (LTEA) Assay for adenosine kinase (ADK) gene using HepaRG (AID 2283471). The gist of the method: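 Read-out is ADK transcript level measured by qRT-PCR and normalised to three housekeeping genes. Cells are human HepaRG, dosed for 48 h at up to 100 uM in 0.5% DMSO. Gain or loss of signal is fitted against DMSO controls.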

Read-out in test [7]: Alpha-fetoprotein (AFP) gene, AFP (gene 174)
Put plainly: LTEA_HepaRG_AFP: Life Technologies and Expression Analysis (LTEA) Assay for Alpha-fetoprotein (AFP) gene using HepaRG (AID 2283472). The gist of the method:
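After a 48 h plating period, cells are moved to serum-free induction medium and dosed in duplicate (100 uM maximum, half-log dilutions, 0.5% DMSO) for another 48 h. Total RNA goes to TaqMan qRT-PCR; AFP signal is housekeeping-normalized.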

Read-out in a further test: BCL2L11 (gene 10018)
Nature of the test: LTEA_HepaRG_BCL2L11: Life Technologies and Expression Analysis (LTEA) Assay for Bcl-2 (BCL2L11) gene using HepaRG (AID 2283473). The gist of the method: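 Read-out is BCL2L11 transcript level by qRT-PCR, normalized to three housekeeping genes and fitted bidirectionally against 0.5% DMSO vehicle. HepaRG cells received chemicals for 48 h in serum-free induction medium, 100 uM down in half-log dilutions.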

Read-out in test [8]: Apolipoprotein A-V (APOA5) gene, APOA5 (gene 116519)
Put plainly: LTEA_HepaRG_APOA5: Life Technologies and Expression Analysis (LTEA) Assay for Apolipoprotein A-V (APOA5) gene using HepaRG (AID 2283474). The gist of the method:
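Readout is APOA5 transcript level by qRT-PCR on Fluidigm dynamic arrays, normalized to three housekeeping genes. HepaRG cultures received chemicals for 48 h at up to 100 uM (half-log steps, 0.5% DMSO), with gain or loss scored relative to DMSO.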

Read-out in test [9]: Apoptosis regulator Bcl-2 (Homo sapiens) (UniProt P10415)
Nature of the test: LTEA_HepaRG_BCL2: Life Technologies and Expression Analysis (LTEA) Assay for Bcl-2 gene using HepaRG (AID 2283475). In a few lines:
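Expression change of BCL2 mRNA in HepaRG after 48 h dosing, quantified by TaqMan qRT-PCR against three endogenous controls. Concentration-response used eight points up to 100 uM, vehicle 0.5% DMSO.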

Read-out in test [10]: Bcl-2 (BID) gene, BID (gene 637)
Nature of the test: LTEA_HepaRG_BID: Life Technologies and Expression Analysis (LTEA) Assay for Bcl-2 (BID) gene using HepaRG (AID 2283476). The gist of the method:
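Gain or loss of BID expression is fitted relative to 0.5% DMSO vehicle. Human HepaRG liver cells received a 48 h chemical exposure over an eight-point concentration range.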

Read-out in the next test: Caspase-3 (Homo sapiens) (UniProt P42574)
Put plainly: LTEA_HepaRG_CASP3: Life Technologies and Expression Analysis (LTEA) Assay for cysteine-aspartic acid protease (CASP3) using HepaRG (AID 2283477). The gist of the method: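 Read-out is CASP3 mRNA level by TaqMan qRT-PCR in human HepaRG cells after 48 h chemical exposure. Eight half-log concentrations topping at 100 uM were tested in 0.5% DMSO; gain or loss was fitted relative to DMSO.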

Read-out in test [11]: Cytochrome P450 (CYP24A1), CYP24A1 (gene 1591)
Put plainly: LTEA_HepaRG_CYP24A1: Life Technologies and Expression Analysis (LTEA) Assay for Cytochrome P450 (CYP24A1) using HepaRG (AID 2283478). In a few lines:
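HepaRG, 48 h chemical exposure, 8-pt half-log CRC from 100 uM, 0.5% DMSO vehicle, duplicates. Endpoint: CYP24A1 mRNA by Fluidigm TaqMan qRT-PCR, normalized ACTB/GAPDH/POLR2A; gain/loss fit vs DMSO.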

Read-out in test [12]: Cytochrome P450 (CYP1A2), CYP1A2 (gene 1544)
Nature of the test: LTEA_HepaRG_CYP1A2: Life Technologies and Expression Analysis (LTEA) Assay for Cytochrome P450 (CYP1A2) using HepaRG (AID 2283479). In a few lines: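 CYP1A2 transcript induction or loss, quantified by Fluidigm qRT-PCR against three housekeeping genes, was fitted bidirectionally against 0.5% DMSO controls. Human HepaRG cells received eight half-log concentrations from 100 uM over 48 h.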

Read-out in test [13]: cysteine-aspartic acid protease (CASP8), CASP8 (gene 841)
Put plainly: LTEA_HepaRG_CASP8: Life Technologies and Expression Analysis (LTEA) Assay for cysteine-aspartic acid protease (CASP8) using HepaRG (AID 2283480). In a few lines: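 Differentiated HepaRG cells in serum-free induction medium, 48 h exposure, eight-point half-log series from 100 uM in 0.5% DMSO, duplicates. CASP8 mRNA by qRT-PCR, normalized to ACTB, GAPDH, POLR2A; bidirectional fit versus DMSO.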

Read-out in test [14]: Cytochrome P450 (CYP2B6), CYP2B6 (gene 1555)
Nature of the test: LTEA_HepaRG_CYP2B6: Life Technologies and Expression Analysis (LTEA) Assay for Cytochrome P450 (CYP2B6) using HepaRG (AID 2283481). The gist of the method: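 HepaRG cells plated 48 h, switched to serum-free induction medium, then dosed 48 h (8 points, half-log from 100 uM, 0.5% DMSO). RNA isolated; CYP2B6 expression measured by qRT-PCR; gain or loss fitted relative to DMSO.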

Read-out in the next test: CYP2C8 (gene 1558)
Nature of the test: LTEA_HepaRG_CYP2C8: Life Technologies and Expression Analysis (LTEA) Assay for CYP2C8 using HepaRG (AID 2283483). The gist of the method: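 Differentiated HepaRG cells in serum-free induction medium exposed 48 h in duplicate to 8 half-log concentrations from 100 uM in 0.5% DMSO. CYP2C8 mRNA by qRT-PCR normalized to ACTB, GAPDH, POLR2A; bidirectional fit versus DMSO.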

Read-out in a further test: CYP2C9 (gene 1559)
Nature of the test: LTEA_HepaRG_CYP2C9: Life Technologies and Expression Analysis (LTEA) Assay for CYP2C9 using HepaRG (AID 2283484). In a few lines:
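Differentiated human HepaRG cells in serum-free induction medium were exposed 48 h to chemicals in 8-point half-log series from 100 uM (0.5% DMSO), in duplicate. CYP2C9 mRNA was measured by qRT-PCR, normalized to ACTB/GAPDH/POLR2A, with bidirectional fitting versus DMSO.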

Read-out in the next test: CYP2E1 (gene 1571)
Put plainly: LTEA_HepaRG_CYP2E1: Life Technologies and Expression Analysis (LTEA) Assay for CYP2E1 using HepaRG (AID 2283485). The gist of the method: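 Differentiated HepaRG cells were treated in duplicate for 48 h with chemicals in 0.5% DMSO, from 100 uM downward in half-log dilutions. RNA was then analysed by qRT-PCR for CYP2E1 induction or loss.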

Read-out in test [15]: Cytochrome P450 2C19 (Homo sapiens) (UniProt P33261)
Nature of the test: LTEA_HepaRG_CYP2C19: Life Technologies and Expression Analysis (LTEA) Assay for CYP2C19 using HepaRG (AID 2283482). The gist of the method: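 Transcript levels of CYP2C19 were quantified by qRT-PCR after HepaRG cells were treated for 48 hours with test chemicals up to 100 uM (eight half-log concentrations, 0.5% DMSO vehicle). Gain or loss of signal was fitted relative to DMSO.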

Sequence of Caspase-3 (Homo sapiens) (P42574 whole entry, looked up): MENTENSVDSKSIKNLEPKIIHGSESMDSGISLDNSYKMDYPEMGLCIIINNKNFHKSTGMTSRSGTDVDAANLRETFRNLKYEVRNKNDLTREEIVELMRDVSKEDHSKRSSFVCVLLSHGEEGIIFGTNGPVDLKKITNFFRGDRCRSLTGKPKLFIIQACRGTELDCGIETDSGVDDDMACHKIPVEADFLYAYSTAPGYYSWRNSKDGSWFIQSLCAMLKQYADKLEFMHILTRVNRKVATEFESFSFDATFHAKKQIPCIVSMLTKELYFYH
Sequence of Apoptosis regulator Bcl-2 (Homo sapiens) (P10415 whole entry, looked up): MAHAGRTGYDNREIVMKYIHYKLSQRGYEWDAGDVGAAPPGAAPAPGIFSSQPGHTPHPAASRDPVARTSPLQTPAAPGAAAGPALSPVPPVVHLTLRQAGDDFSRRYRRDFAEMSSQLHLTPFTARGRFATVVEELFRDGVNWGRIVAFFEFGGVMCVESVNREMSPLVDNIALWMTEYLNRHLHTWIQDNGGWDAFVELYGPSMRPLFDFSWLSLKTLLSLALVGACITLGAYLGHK
Sequence of Cytochrome P450 2C19 (Homo sapiens) (P33261 whole entry, looked up): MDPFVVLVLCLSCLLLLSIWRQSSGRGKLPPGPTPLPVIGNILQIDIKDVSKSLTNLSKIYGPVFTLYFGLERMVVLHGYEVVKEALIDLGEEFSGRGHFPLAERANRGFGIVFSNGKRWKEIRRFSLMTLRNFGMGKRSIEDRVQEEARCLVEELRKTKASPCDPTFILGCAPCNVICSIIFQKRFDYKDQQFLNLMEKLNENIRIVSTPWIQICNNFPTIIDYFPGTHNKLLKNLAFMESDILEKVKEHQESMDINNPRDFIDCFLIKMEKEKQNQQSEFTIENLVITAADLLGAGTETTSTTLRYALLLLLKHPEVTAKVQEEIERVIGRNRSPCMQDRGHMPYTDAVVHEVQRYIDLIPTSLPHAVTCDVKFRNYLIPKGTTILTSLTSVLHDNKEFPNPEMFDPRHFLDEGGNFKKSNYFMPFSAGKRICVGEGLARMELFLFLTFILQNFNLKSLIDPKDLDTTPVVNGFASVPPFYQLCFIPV

On to `O=C(c1ccc(OCCN2CCCCC2)cc1)c1c(-c2ccc(O)cc2)sc2cc(O)ccc12`, for which the compound was classed as inactive (in [1]; in test [3]; in [4]; in test [5]; in test [7]; with BCL2L11 (gene 10018)). The outcome (in test [8]; in test [9]; in [10]; with Caspase-3 (Homo sapiens); in test [11]; in test [12]) was inactive. Also, the compound was called inactive with CYP2C8 (gene 1558). Moreover, the AC50 in [2] is 68.6 µM (active); in test [6] it was 67.7 µM (active); in [13] it was 73.3 µM (active); in [14] it was 80.5 µM (active); in the test with CYP2C9 (gene 1559), 50 µM (active); with CYP2E1 (gene 1571) it was 69.1 µM (active).
On to `C[C@]12CC[C@@H]3c4ccc(O)cc4CC[C@H]3[C@@H]1CC[C@@H]2O`, for which the outcome in test [1], in test [2], in test [3], in [4], in test [5] and in test [6] was inactive. The compound was called inactive (with BCL2L11 (gene 10018); in test [9]; in test [10]; in the test with Caspase-3 (Homo sapiens); in test [11]; in test [13]). In addition, the result in the test with CYP2C9 (gene 1559) was inactive. Moreover, the AC50 is 50 µM (active) in test [7]; 68 µM (active) in [8]; 79.5 µM (active) in test [12]; 1.73 µM (active) in [14]; 5.7 µM (active) in test [15]; 4.16 µM (active) with CYP2C8 (gene 1558). The AC50 in the test with CYP2E1 (gene 1571) is 50 µM (active).
With `COC(=O)c1ccc(C(=O)OC)cc1`, the compound was called inactive in test [1], in test [2], in [3], in [4], in test [5] and in test [6]. The call (in [7]; in the test with BCL2L11 (gene 10018); in test [8]; in test [9]; in test [10]; in the test with Caspase-3 (Homo sapiens)) was inactive. In addition, the compound was classed as inactive (in test [11]; in test [12]; in [13]; in [14]; in test [15]; in the test with CYP2C8 (gene 1558)). In addition, the result with CYP2C9 (gene 1559) and in the test with CYP2E1 (gene 1571) was inactive.
`C=C(C)C(N)=O`: the compound was classed as inactive in test [1], in test [2], in test [3], in test [4], in test [5] and in test [6]. The outcome (in test [7]; with BCL2L11 (gene 10018); in [8]; in test [9]; in test [10]; with Caspase-3 (Homo sapiens)) was inactive. Besides, the compound was classed as inactive (in test [11]; in test [12]; in test [13]; in test [14]; in [15]; with CYP2C8 (gene 1558)). Also, the compound was called inactive in the test with CYP2C9 (gene 1559) and with CYP2E1 (gene 1571).
